Screening data from PubChem BioAssay.
Only some compounds are listed: those with a hit (about 5.1% of all), similar ones and a draw of the others.
NR3A LBD binder – binders of NR3A ligand-binding domain, primary screen, biophysical, differential scanning fluorimetry, uHTS. Glutamate receptor ionotropic, NMDA 3A (GRIN3A) ligand-binding domain. NR3A LBD differential scanning fluorimetry, Tm shift; 0% = protein alone, 100% = glycine-bound protein. Tm shift relative to glycine control, % at 25 µM. 2.5% of 340,000 active. AID 1259313, 2017;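 active means melting temperature shift of at least 10% of the positive control shift, at one fixed dose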
TMEM16A act – TMEM16A chloride channel activators or potentiators, primary screen, cell-based, HTS. AID 623877, 2012. Anoctamin-1 (Mus musculus), Q8BHY3. HEK293 TMEM16A/YFP-H148Q/I152L, iodide quench fluorescence; hits give low values. 0.3% of 340,000 active. B-score at 10 µM;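 active means fluorescence-ratio B-score plate-corrected deviation score at least 3 library SD below zero, with starting fluorescence score within 5 deviations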;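 further: channel opened by trigger with iodide after compound preincubation; score built on the fluorescence ratio of max minus min over baseline; more negative score means more quench and so TMEM16A activation or potentiation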
Target sequence (Q8BHY3 whole entry, looked up): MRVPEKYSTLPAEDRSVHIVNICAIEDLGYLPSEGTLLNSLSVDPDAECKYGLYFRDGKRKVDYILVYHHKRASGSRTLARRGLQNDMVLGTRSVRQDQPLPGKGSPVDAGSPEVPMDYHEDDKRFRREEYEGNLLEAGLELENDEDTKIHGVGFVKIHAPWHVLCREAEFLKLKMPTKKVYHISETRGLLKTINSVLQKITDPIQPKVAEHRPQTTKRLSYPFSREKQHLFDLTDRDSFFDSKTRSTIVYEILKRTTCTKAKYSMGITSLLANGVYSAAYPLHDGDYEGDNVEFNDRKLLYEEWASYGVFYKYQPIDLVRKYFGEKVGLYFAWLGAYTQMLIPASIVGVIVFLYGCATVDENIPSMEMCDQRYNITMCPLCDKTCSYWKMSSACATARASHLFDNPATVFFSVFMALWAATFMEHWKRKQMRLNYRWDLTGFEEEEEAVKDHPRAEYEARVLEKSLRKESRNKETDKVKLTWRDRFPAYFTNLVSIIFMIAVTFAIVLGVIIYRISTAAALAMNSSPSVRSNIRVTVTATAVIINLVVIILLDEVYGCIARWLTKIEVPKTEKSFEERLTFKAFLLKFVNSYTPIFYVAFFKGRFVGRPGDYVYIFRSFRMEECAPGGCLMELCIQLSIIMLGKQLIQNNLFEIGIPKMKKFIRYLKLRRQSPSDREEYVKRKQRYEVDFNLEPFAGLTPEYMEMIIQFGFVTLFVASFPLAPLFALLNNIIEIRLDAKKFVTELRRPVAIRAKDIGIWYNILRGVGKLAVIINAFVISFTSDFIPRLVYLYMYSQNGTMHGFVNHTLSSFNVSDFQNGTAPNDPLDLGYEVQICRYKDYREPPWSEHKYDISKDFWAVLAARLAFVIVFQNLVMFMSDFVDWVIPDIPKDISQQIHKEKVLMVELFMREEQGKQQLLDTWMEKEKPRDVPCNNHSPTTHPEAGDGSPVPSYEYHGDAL
MPTP inh – mitochondrial permeability transition pore inhibitors, primary screen, biochemical, isolated mouse mitochondria, absorbance. 1.4% of 360,000 active. inhibition, % at 10 µM. AID 602449, 2012. Ca2+ swelling absorbance, 30 min;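 active means inhibition of 50% or more, scaled per plate between neutral and stimulator controls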
CRFR2-BP ag – agonists of CRF-BP/CRF-R2 complex, primary screen, cell-based, HEK293, calcium dye fluorescence, uHTS | CRF-binding protein / CRF receptor 2 complex (human) | calcium dye fluorescence (FLIPR); percent of saturating CRF peptide response | activation, % at 13.2 µM | 0.46% of 350,000 active;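 active means activation of at least 50%, plus an integration ratio under a set limit after plate pattern correction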
CRFBP-R2 block – antagonists of CRF-BP/CRF-R2 complex, primary screen, cell-based, HEK293, calcium dye fluorescence, uHTS; 0.59% of 350,000 active; CRF-induced calcium fluorescence; AID 588475, 2011; inhibition, % at 11.8 µM;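 active means inhibition of the ligand-induced calcium signal above about 50% at the single tested concentration, limit read from the data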
TMEM16A inh – TMEM16A chloride channel inhibitors, primary screen, cell-based, HTS. 1.2% of 310,000 active. Anoctamin-1 (Mus musculus), Q8BHY3. HEK293 TMEM16A/YFP iodide influx fluorescence, ionomycin. normalized B-score (activity score, 25-100; higher = stronger inhibition) at 10 µM. AID 588511, 2011;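 active means ratio plate-corrected score three or more library SD toward inhibition, starting fluorescence score within five deviations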;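 further: score derived from kinetic fluorescence span divided by baseline fluorescence per well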
Hits are given with their value; ! = not active in a repeat.

CC(=O)c1ccc(N2CCN(C(=O)c3nn(C)c4c3CS(=O)(=O)c3ccccc3-4)CC2)cc1 was read as NR3A LBD binder inactive, TMEM16A act inactive, MPTP inh inactive, CRFR2-BP ag inactive, CRFBP-R2 block inactive and TMEM16A inh inactive.
Screening CNc1oc(-c2ccc(OCc3ccccc3)cc2)nc1C#N returned NR3A LBD binder 33, TMEM16A act inactive, MPTP inh inactive, CRFR2-BP ag inactive, CRFBP-R2 block inactive and TMEM16A inh inactive.
For COc1ccc(OC)c(C(=O)c2ccc(C(=O)Nc3ccc4ccccc4c3)cc2)c1 the results were NR3A LBD binder inactive, TMEM16A act inactive, MPTP inh inactive, CRFR2-BP ag inactive, CRFBP-R2 block inactive and TMEM16A inh inactive.
COC(=O)c1cc(=O)nc(NN=C2CCCCC2)s1 was read as MPTP inh inactive.
For COc1cccc(-c2cc(=O)c3cc(NC(=O)c4ccccc4)ccc3[nH]2)c1 the results were NR3A LBD binder 26.2, TMEM16A act inactive, MPTP inh inactive, CRFR2-BP ag inactive, CRFBP-R2 block inactive and TMEM16A inh inactive.
`COc1ccc(C(=O)NC(=S)NNC(=O)c2ccc(C)cc2)cc1` gave NR3A LBD binder inactive, TMEM16A act inactive, MPTP inh inactive, CRFR2-BP ag 132, CRFBP-R2 block inactive and TMEM16A inh inactive.
For C[C@H](CO)N1C[C@H](C)[C@@H](CN(C)C(=O)c2cnccn2)Oc2cc(C#CCC3CCCC3)ccc2S1(=O)=O the results were MPTP inh inactive, CRFR2-BP ag inactive and CRFBP-R2 block inactive.
COC(=O)C1C(c2ccccc2)C(C(=O)OCc2ccco2)C1c1ccccc1 (stereo unspecified) was read as NR3A LBD binder inactive, TMEM16A act inactive, MPTP inh inactive, CRFR2-BP ag inactive, CRFBP-R2 block 59 and TMEM16A inh inactive.
For COc1ccc(C(=O)Oc2cccc(Nc3ncnc4ccccc34)c2)cc1OC the results were NR3A LBD binder inactive, TMEM16A act inactive, MPTP inh inactive, CRFR2-BP ag inactive, CRFBP-R2 block inactive and TMEM16A inh inactive.
For COc1cc(/C=C(\C#N)c2nc3ccccc3[nH]2)cc(OC)c1O the results were NR3A LBD binder inactive, TMEM16A act inactive, MPTP inh inactive, CRFR2-BP ag 164, CRFBP-R2 block inactive and TMEM16A inh inactive.
CC(CO)NS(=O)(=O)c1cc(Cl)ccc1F (stereo unspecified) was read as MPTP inh inactive, CRFR2-BP ag inactive and CRFBP-R2 block inactive.
O=C1NC[C@@H](CCCCN2CCN(Cc3ccccc3)C(=O)C2=O)N(CC2CCCCC2)C1=O was read as MPTP inh inactive.
`NCC12CC3CC(C1)CC(CN)(C3)C2` gave NR3A LBD binder inactive, TMEM16A act inactive, MPTP inh inactive, CRFR2-BP ag inactive, CRFBP-R2 block inactive and TMEM16A inh inactive.
`Nc1ccn([C@@H]2O[C@H](CNC(=O)[C@@H](N)CSCc3ccccc3)[C@@H](O)[C@H]2O)c(=O)n1` gave MPTP inh inactive, CRFR2-BP ag inactive and CRFBP-R2 block inactive.
CCCCCCCCCCCCCCCC[n+]1cccc(C(=O)N(CC)CC)c1 was read as NR3A LBD binder inactive, TMEM16A act inactive, MPTP inh inactive, CRFR2-BP ag 104!, CRFBP-R2 block inactive and TMEM16A inh inactive.
Cc1nn(CCc2nn[nH]n2)c2nc(C(F)(F)F)cc(C(F)(F)F)c12 was read as NR3A LBD binder inactive, TMEM16A act inactive, MPTP inh inactive, CRFR2-BP ag inactive, CRFBP-R2 block inactive and TMEM16A inh inactive.
Screening O=C(Nc1cccnc1)c1cc(-c2cccnc2)nc2ccc(Br)cc12 returned NR3A LBD binder inactive, TMEM16A act inactive, MPTP inh inactive, CRFR2-BP ag inactive, CRFBP-R2 block inactive and TMEM16A inh inactive.
For CC1(C)CC(=O)C(C=Nc2ccc(C(=O)c3ccccc3)cc2N=CC2=C(O)CC(C)(C)CC2=O)=C(O)C1 the results were NR3A LBD binder inactive, TMEM16A act inactive, MPTP inh inactive, CRFR2-BP ag 104.7, CRFBP-R2 block inactive and TMEM16A inh inactive.
CCn1cc(/C=N\NC(=O)c2ccc3c(c2)c(C)c(C)n3Cc2ccccc2)c(C)n1 was read as NR3A LBD binder 18.8, TMEM16A act inactive, MPTP inh inactive, CRFR2-BP ag inactive, CRFBP-R2 block inactive and TMEM16A inh inactive.
`COc1cc(/C=N/NC(=O)c2ccc3nc[nH]c3c2)ccc1O` gave NR3A LBD binder 26, TMEM16A act inactive, MPTP inh inactive, CRFR2-BP ag inactive, CRFBP-R2 block inactive and TMEM16A inh inactive.
`CC(C)Cn1c(N)c(C(=O)CSc2ncccn2)c(=O)n(C)c1=O` gave NR3A LBD binder inactive, TMEM16A act inactive, MPTP inh inactive, CRFR2-BP ag inactive, CRFBP-R2 block inactive and TMEM16A inh inactive.
O=C(CSc1nc2cc(C(=O)O)ccc2c(=O)n1-c1ccc(F)cc1)Nc1ccc(F)c(F)c1F was read as NR3A LBD binder inactive, TMEM16A act inactive, MPTP inh inactive, CRFR2-BP ag inactive, CRFBP-R2 block inactive and TMEM16A inh inactive.
Screening CCCCN(C=O)c1c(CC)nc2ccc(C(=O)N3CCN(C(C)=O)CC3)cn12 returned MPTP inh inactive.
`C/C(=N\NC(=O)c1cccc(S(=O)(=O)Nc2cccc(Cl)c2)c1)c1cccs1` gave NR3A LBD binder 14, TMEM16A act inactive, MPTP inh inactive, CRFR2-BP ag inactive, CRFBP-R2 block inactive and TMEM16A inh inactive.
Screening O=C(Nc1ccc(C(=O)O)cc1)/C(=C\c1ccco1)NC(=O)c1ccco1 returned NR3A LBD binder inactive, TMEM16A act inactive, MPTP inh inactive, CRFR2-BP ag inactive, CRFBP-R2 block inactive and TMEM16A inh inactive.
Screening Cn1ncc(S(=O)(=O)Cc2ccccc2)c(Cl)c1=O returned NR3A LBD binder inactive, TMEM16A act inactive, MPTP inh inactive, CRFR2-BP ag inactive, CRFBP-R2 block inactive and TMEM16A inh inactive.
For CCCSc1nnc(N2C(=O)C(O)=C(C(=O)c3ccco3)C2c2ccccc2F)s1 (stereo unspecified) the results were NR3A LBD binder inactive, TMEM16A act -4.77, MPTP inh inactive, CRFR2-BP ag inactive, CRFBP-R2 block inactive and TMEM16A inh inactive.
`COc1ccc(F)cc1-c1cc(C(=O)NCc2ccc(F)cc2)[nH]n1` gave MPTP inh inactive.
